# High-throughput results deposited in PubChem by National Center for Advancing Translational Sciences (NCATS).
# SMN2 splice enh: SMN2 splice variant enhancement. HEK293 SMN2-luciferase splicing reporter, luminescence, 30-36 h. Potency, µM (titrated, usually from 46.1 µM), without a hit: at the top dose activity change, positive = activation, usual class: activators. actives 2.8% (n = 210,000); note: % of control where 0% means no effect; nearly all actives have a fitted effect of over 55% in size
#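 HEK293 cells carry an SMN2 minigene-luciferase reporter in which exon 7 inclusion puts luciferase in frame. Cells were seeded at 2000 cells/well, attached for 10-12 hours, then exposed to compounds for 30-36 hours at 37C before ONE-Glo luminescence.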
# FLuc modulator: firefly luciferase modulation, counter-screen for miR-21 project; P08659; actives 6.9% (n = 360,000); Potency, µM (series often up to 57.5 µM), for inactives: at the highest dose activity change, negative = inhibition, most hits filed as inhibitors; purified FLuc, Km substrates, luminescence inhibition; AID 588342;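 note: plate controls were vehicle for no effect and reference inhibitor for full effect; nearly all actives have a fitted effect of over 55% in size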
# Target sequence (P08659 whole entry, looked up): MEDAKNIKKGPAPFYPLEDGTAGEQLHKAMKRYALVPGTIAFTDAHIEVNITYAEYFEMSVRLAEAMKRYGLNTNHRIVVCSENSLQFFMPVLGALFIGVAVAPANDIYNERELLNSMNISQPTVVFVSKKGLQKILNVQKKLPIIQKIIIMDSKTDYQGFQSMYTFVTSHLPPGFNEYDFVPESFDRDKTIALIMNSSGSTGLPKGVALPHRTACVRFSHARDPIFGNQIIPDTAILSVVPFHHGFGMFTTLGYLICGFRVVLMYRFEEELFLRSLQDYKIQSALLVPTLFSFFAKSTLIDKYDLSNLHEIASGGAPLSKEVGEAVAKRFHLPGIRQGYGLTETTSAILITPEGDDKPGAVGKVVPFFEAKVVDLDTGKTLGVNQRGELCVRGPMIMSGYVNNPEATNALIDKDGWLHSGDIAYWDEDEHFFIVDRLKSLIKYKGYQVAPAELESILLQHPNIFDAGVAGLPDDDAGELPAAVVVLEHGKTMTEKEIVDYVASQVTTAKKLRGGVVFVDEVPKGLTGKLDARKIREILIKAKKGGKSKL
#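 Purified P. pyralis luciferase (10nM final) with 10uM D-luciferin and 10uM ATP (Km levels) in 50mM Tris acetate pH 7.5, 10mM Mg acetate, 0.01% Tween-20, 0.05% BSA; qHTS 6-point titration, ~60 µM downward; luminescence read.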
# NPC1 promoter act: activators of NPC1 promoter; Huh7 NPC1 promoter luciferase reporter, 24 h; Potency, µM (top dose mostly 9.22 µM), for the others: top-dose activation, usual class: activators; actives 2.4% (n = 320,000); note: % of control where 0% means no effect; nearly all actives have a fitted effect of over 60% in size
#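 Stable NPC1-promoter luciferase Huh7 line; cpd (DMSO) 24 h, 37 °C, 5% CO2; Amplite luciferase reagent 10 min RT; luminescence readout. qHTS format.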
# Rab9 promoter act: activators of Rab9 promoter; Huh7 Rab9 promoter-luciferase reporter, luminescence, 24 h; Potency, µM (top dose mostly 9.22 µM), for the others: at the highest dose activation, negative = inhibition, usual class: activators; actives 2.8% (n = 320,000); note: % of control where 0% means no effect; nearly all actives have a fitted effect of over 60% in size
#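 Quantitative HTS format; Huh7 Rab9-luciferase reporter cells (1500/well) receive compound 2 h post-plating, incubate 24 h at 37 °C, then get luciferase reagent for 10 min before luminescence reading.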
# ELG1 genotoxic: inducers of genotoxicity in HEK293T ELG1-luciferase cells | Potency, µM (doses to about 46 µM), for inactives: top-dose activity change, positive = activation, most hits filed as activators | HEK293T ELG1-luciferase reporter, luminescence, 16 h | actives 1.3% (n = 330,000); note: % of control where 0% means no effect; nearly all actives have a fitted effect of over 60% in size
#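 Screening used a luciferase reporter fused to human ELG1 in HEK293T cells. Luminescence was read on a CCD plate imager after 16 hr exposure and 30 min ONE-Glo incubation.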
# ELG1 DNA repair: blocks ELG1-dependent DNA repair in HEK293T cells | HEK293T ELG1-luciferase reporter, luminescence, 16 h; DNA damage induced by 5-fluorouridine | Potency, µM (top dose mostly 46.1 µM), without a hit: at the highest dose activity change, negative = inhibition, most hits filed as inhibitors | actives 2.3% (n = 330,000); note: % is set by controls: 0 for no effect and ±100 for the full control effect; nearly all actives have a fitted effect of over 55% in size
#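 HEK293T cells expressing luciferase-tagged ELG1 (2,000/well) received 5-Fluorouridine plus compound or DMSO for 16 hr at 37 °C. Luciferase was read by ONE-Glo luminescence after 30 min at room temperature.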
# The depositor's hits bear a star; ? = inconclusive; / = not tested or not shown; [ ] = another dose, or the depositor's remark. The list is not random: actives were taken first. Their share in the collection is about 9.2%. Calls come from the whole dose curve; as a rule, active = well fitted curve in the direction sought with a large enough effect; inconclusive = small, poorly fitted or top-dose-only effect, or another doubt; inactive = no such curve, though single readings can be large; an effect the other way counts as inactive or inconclusive. Potency is the fitted concentration of half-maximal effect.
SMILES,SMN2 splice enh,FLuc modulator,NPC1 promoter act,Rab9 promoter act,ELG1 genotoxic,ELG1 DNA repair
CCN(CC)C(=O)C1CCCN(c2ncnc3c2cnn3-c2ccc(Cl)cc2)C1 (stereo unspecified),/,16.9µM*,-8.4%,-5.5%,-10.2%,?
COc1ccc(C(=O)Nc2cc3c4c(c2)C(C)C(=O)N4CCC3)cc1OC (stereo unspecified),/,1.9%,-3.5%,1.6%,?,?
Cc1ccc(-n2ncc3c(NCCc4ccccc4)ncnc32)cc1,/,23.9µM*,/,/,/,/
Cc1ccc(OCC(=O)NC2CCS(=O)(=O)C2)c([N+](=O)[O-])n1 (stereo unspecified),/,2.7%,-3.8%,-1.4%,-0.5%,-1.3%
CN(CC(=O)Nc1cccc(F)c1)C(=O)c1ccc2c(c1)OCCO2,/,?,-0.3%,-4.8%,16.1%,?
COc1ccc(-c2cn3c(C)c(C(=O)N4CCc5ccccc5C4)sc3n2)cc1,/,?,-4.3%,0.4%,-9.3%,?
O=C(c1ccccc1NS(=O)(=O)c1ccccc1[N+](=O)[O-])N1CCCC1,/,3.7%,0.5%,-0.9%,1.5%,-7.9%
COc1ccc(-c2cc(C(=O)c3c(N)n(C)c(=O)n(C)c3=O)c3ccccc3n2)cc1,/,0.379µM*,?,?,?,?
COCC(=O)N(C)c1nnc(-c2ccc([N+](=O)[O-])cc2)s1,11.5%,0.2%,3.8%,1.0%,3.1%,18.5%
Cc1ccnc(NC(=O)c2ccc3c(c2)OCO3)c1,/,2.13µM*,0.501µM*,0.447µM*,?,?
CN(c1ccc(OCC(=O)OCC(=O)c2c(N)n(C)c(=O)n(C)c2=O)cc1)S(=O)(=O)c1ccc2ccccc2c1,7.6%,-14.0%,-3.8%,19.8%,1.9%,7.7%
O=C(Nc1ccc(S(=O)(=O)N2CCCC2)cc1)c1ccc([N+](=O)[O-])cc1,/,-0.5%,0.5%,-2.9%,-5.6%,9.2µM*
CN(CC(=O)Nc1cccc(F)c1)C(=O)c1cn(-c2ccccc2)nc1-c1ccc(F)cc1,/,?,-3.4%,-0.2%,-3.9%,-6.1%
CCC(C)c1ccc(NC(=O)c2[nH]c(C)c(C(C)=O)c2C)cc1 (stereo unspecified),/,19µM*,24.8%,14.5%,7.2%,?
O=C(Oc1ccc2ccc(O)cc2c1)c1ccccc1Cl,/,2.39µM*,23.9%,0.3%,?,?
O=C(Nc1ccc(N2CCOCC2)cc1)c1ccc2ncsc2c1,/,/,/,/,19.0%,?
O=C(C1CCN(S(=O)(=O)c2cc(Cl)ccc2Cl)CC1)N1CCCC1,/,0.7%,0.8%,-0.7%,21.1%,15.7%
CCC(=O)Nc1cccc(-c2cn3ccsc3n2)c1,24.4%,16.9µM*,14.0%,-4.3%,5.9%,?
Cc1ccc(C)c(Nc2nc(N)c3ccccc3n2)c1,14.1µM*,4.78µM*,2.51µM*,2.51µM*,?,?
Cc1ccc(S(=O)(=O)c2nnn(CC(=O)Nc3ccccc3C)c2N)cc1C,3.3%,3.3%,/,/,/,/
Cc1ccc(-c2cn(-c3ccccc3)c(SCC(=O)NC3CCS(=O)(=O)C3)n2)cc1C (stereo unspecified),?,?,3.16µM*,2µM*,?,?
Cc1ccc(OCCCSc2n[nH]c(N)n2)cc1,/,?,-2.5%,4.8%,11.6%,?
CCOC(=O)c1ccc(N=c2scc(C)n2CC)cc1,25.1µM*,10.7µM*,?,2µM*,?,?
O=C(Cc1ccc(Br)c2ccccc12)N/N=C/c1ccccn1,-31.2%,-17.4%,-0.4%,-0.2%,-5.5%,9.2µM*
CN(C)c1nc(OCCNC(=O)COc2ccc(Cl)cc2Cl)nc(N2CCOCC2)n1,7.8%,3.1%,3.6%,-10.2%,0.0%,?
SMILES,SMN2 splice enh,FLuc modulator,NPC1 promoter act,Rab9 promoter act,ELG1 genotoxic,ELG1 DNA repair
COc1cc(-c2noc(C)c2C#CC2(N)CCCCC2)cc(OC)c1OC,/,1.4%,1.1%,4.2%,4.8%,?
COC(=O)Nc1nnc(-c2ccco2)s1,/,-14.8%,3.9%,14.9%,5.5%,?
CCOc1ccc(-c2nnc(SCC(=O)NCc3ccc(C)cc3)nc2-c2ccc(OCC)cc2)cc1,/,5.7%,/,/,/,/
O=C(Nc1ccc(Cl)c(-c2nc3cc(Cl)ccc3o2)c1)c1cc([N+](=O)[O-])ccc1N1CCOCC1,3.4%,-3.8%,/,/,/,/
CCCCn1nc(C(=O)Nc2ccc(-n3cnnn3)cc2)c2ccccc2c1=O,/,3.3%,-6.3%,-3.0%,-2.7%,7.3µM*
COc1ccccc1CC(=O)Nc1ccon1,/,4.5%,-0.8%,3.5%,0.9%,-0.9%
COc1ccc(C(=O)Nc2ccc(Nc3ccccc3)cc2)cc1[N+](=O)[O-],/,0.8%,-5.6%,-0.8%,-10.5%,?
Cc1ccccc1OCC(=O)OCC(=O)c1cc(C)n(C2CC2)c1C,/,?,-3.9%,1.2%,4.0%,3.9%
CC(C)Oc1ccc(C(=O)/C=C2/C(=O)Nc3ccccc32)cc1,/,5.36µM*,0.8%,6.1%,?,-23.5%
CCn1c(=O)c(C(=O)Nc2cnccn2)c(O)c2ccccc21,0.7%,-0.4%,5.6%,3.7%,-1.9%,2.3%
CN(C)c1ccc(C(=O)Nc2nc3c(s2)CCCC3)cc1,0.631µM*,0.239µM*,0.447µM*,0.316µM*,?,?
Clc1ccc(-c2csc(-c3nc(-c4ccc(Br)s4)cs3)n2)cc1,-5.7%,0.1%,/,/,/,/
O=C(N/N=C/c1cccc2ccccc12)c1cccs1,/,2.13µM*,5.62µM*,3.55µM*,?,?
Cc1c(C(=O)NCc2ccc(F)cc2)sc2nc(-c3ccccc3)cn12,/,-10.2%,/,/,/,/
O=C(Nc1nc(-c2ccco2)c(-c2ccco2)s1)C1CCC1,12.5%,19µM*,-0.3%,-6.3%,4.2%,-13.1%
Cc1ccc(OCc2cc(C(=O)N3CCC(c4ccccc4Cl)C3)no2)cc1C (stereo unspecified),/,26.9µM*,?,?,?,?
O=C(NC(=S)Nc1ccc(Cl)cn1)c1cccs1,12.6µM*,3.01µM*,?,5.62µM*,?,?
C/C(=N/Nc1nc(C)cc(-c2ccccc2)n1)c1ccco1,16.1%,15.1µM*,?,?,-5.2%,-25.7%
Fc1ccc(Nc2c(-c3c[nH]c4ccccc34)nc3ccccn23)cc1,?,-7.1%,/,/,/,/
